Results on twelve compounds are retold here after PubChem BioAssay (NCATS).

Several values for one entry are separate records, joined by “and”; a condition that tells them apart may be missing. Equal values may be shown once. Inconclusive results are not listed. Activity calls are given as the source filed them. Unless noted, the call rests on the fitted dose curve; in most records, active means well fitted inhibition curve with a large enough effect; inconclusive means small, poorly fitted or top-dose-only effect; inactive means flat fitted curve, though single readings scatter. Bridge positions count the residues as written; N and C are the ends. Square brackets hold non-standard residues; d marks the D form. Peptide text beside a SMILES is read from it. * marks the point of attachment. Octanoyl(6-Me) = CCC(C)CCCCC(=O)*; Dab = NCC[CH](N)C(=O)O

The target in assay [1] is Mitogen-activated protein kinase 10 (Mus musculus) (UniProt Q61831). As to the kind of experiment: JNK3 AlphaScreen Assay (AID 530; active means well fitted curve in either direction with a large enough effect, not every such curve was filed as active;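 further: kinase came from lysate of stimulated human HepG2 cells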; further: potency means the concentration at half of the fitted maximal effect). In short, it runs like this:
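JNK3 came from HepG2 lysates pre-activated with IL-1beta and TNF-alpha and phosphorylated biotinylated GST-cJun (1-79) at 10 uM ATP, pH 7.6, room temperature. Compounds were titrated. AlphaScreen signal used anti-phospho-cJun (Ser73) antibody.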

The target of assay [2] is Glucocorticoid receptor (Homo sapiens) (UniProt P04150). As to the kind of experiment: qHTS assay for small molecule agonists of glucocorticoid receptor signaling (AID 588532; active means well fitted curve in the direction sought with a large enough effect in the signal ratio, with a control signal flat; the % refers to the signal ratio;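 further: 100% = dexamethasone at 0.1 µM and 0% = DMSO only wells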). The conditions noted are these: HeLa MMTV-bla, beta-lactamase ratio, agonist, 18 h; stronger effect = higher value; percent of dexamethasone control, DMSO zero. In short, it runs like this: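 Stimulation of a glucocorticoid response element-driven beta-lactamase gene was measured in HeLa cells. Responses were scaled between DMSO basal and 0.1 uM dexamethasone, then fitted for half-maximal stimulation.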

A short description of assay [3]: qHTS assay for small molecule agonists of retinoid X receptor alpha signaling (AID 588544; calls by dose curve;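 on activation: 0% = DMSO basal wells and 100% = reference agonist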). The conditions noted are these: HEK293T RXRa-UAS-bla, beta-lactamase reporter, 18 h; 530 nm emission.
Assay [4] has as its target Retinoic acid receptor RXR-alpha (Homo sapiens) (UniProt P19793). Described as above.
Assay [5] deals with Nuclear receptor subfamily 1 group I member 2 (Rattus norvegicus) (UniProt Q9R1A7). In words: qHTS assay for small molecule activators of the rat pregnane X receptor (rPXR) signaling pathway (AID 651751; call rule not given here; further: 0% is about no effect). The note with it: rPXR reporter cells, luciferase (One-Glo), 24 h.
For assay [6], the target named is Ubiquitin carboxyl-terminal hydrolase 1 (Homo sapiens) (UniProt O94782). In words: Inhibitors of USP1/UAF1: Pilot qHTS (AID 504865). Further: nearly all actives have a fitted effect of over 35% in size. Further: potency means the concentration at half of the fitted maximal effect. Summed up: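 Kinetic fluorescence assay: 1nM USP1/UAF1, 15 min compound preincubation, then 150nM Ub-Rho; 480/540 nm.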
The test system of the next assay is AA1029. As to the kind of experiment: qHTS profiling for inhibitors of Plasmodium falciparum proliferation (AID 504749). Further: nearly all actives have a fitted effect of over 60% in size. Further: potency means the concentration at half of the fitted maximal effect. The note with it: P. falciparum in erythrocytes, SYBR Green DNA, 72 h; series mostly up to 28.7 µM. Summed up:
(§1)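 P. falciparum-infected erythrocytes (0.3% parasitemia, 2.5% hematocrit final) were exposed to compounds for 72 h at 37 C in 5% CO2, then lysed with SYBR Green buffer overnight at room temperature; parasite DNA fluorescence was normalized to artemisinin and DMSO controls.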

The test system of a further assay is ATS189. The assay is described as above. The note with it: P. falciparum in erythrocytes, SYBR Green DNA, 72 h; series mostly up to 28.7 µM. Summed up:
as §1

Another assay relates to ATS95. The description is as above. The note with it: P. falciparum in erythrocytes, SYBR Green DNA, 72 h; series mostly up to 28.7 µM. In short, it runs like this:
as §1

A further assay relates to CP211. Described as above. The conditions noted are these: P. falciparum in erythrocytes, SYBR Green DNA, 72 h; series mostly up to 28.7 µM. In short, it runs like this:
as §1

Another assay has as its system CP215. The assay is described as above. The conditions noted are these: P. falciparum in erythrocytes, SYBR Green DNA, 72 h; series mostly up to 28.7 µM. In short, it runs like this:
as §1

The test system of another assay is CP238. The description is as above. The note with it: P. falciparum in erythrocytes, SYBR Green DNA, 72 h; series mostly up to 28.7 µM. In short, it runs like this: as §1
A further assay deals with CP266. Described as above. The note with it: P. falciparum in erythrocytes, SYBR Green DNA, 72 h; series mostly up to 28.7 µM. In short, it runs like this: as §1
A further assay deals with CP286. The description is as above. The conditions noted are these: P. falciparum in erythrocytes, SYBR Green DNA, 72 h; series mostly up to 28.7 µM. In short, it runs like this:
as §1

Another assay deals with CP315. The assay is described as above. The note with it: P. falciparum in erythrocytes, SYBR Green DNA, 72 h; series mostly up to 28.7 µM. Summed up:
as §1

The test system of another assay is CP335. The assay is described as above. The note with it: P. falciparum in erythrocytes, SYBR Green DNA, 72 h; series mostly up to 28.7 µM. In short, it runs like this:
as §1

In another assay the test system is DIV17. Described as above. The note with it: P. falciparum in erythrocytes, SYBR Green DNA, 72 h; series mostly up to 28.7 µM. Summed up:
as §1

A further assay relates to DIV30. Described as above. The conditions noted are these: P. falciparum in erythrocytes, SYBR Green DNA, 72 h; series mostly up to 28.7 µM. Summed up:
as §1

In a further assay the test system is PC15. The description is as above. The conditions noted are these: P. falciparum in erythrocytes, SYBR Green DNA, 72 h; series mostly up to 28.7 µM. In short, it runs like this:
as §1

In a further assay the test system is W2. Described as above. The note with it: P. falciparum in erythrocytes, SYBR Green DNA, 72 h; series mostly up to 28.7 µM. In short, it runs like this: as §1

Sequence of Ubiquitin carboxyl-terminal hydrolase 1 (Homo sapiens) (O94782 whole entry, looked up): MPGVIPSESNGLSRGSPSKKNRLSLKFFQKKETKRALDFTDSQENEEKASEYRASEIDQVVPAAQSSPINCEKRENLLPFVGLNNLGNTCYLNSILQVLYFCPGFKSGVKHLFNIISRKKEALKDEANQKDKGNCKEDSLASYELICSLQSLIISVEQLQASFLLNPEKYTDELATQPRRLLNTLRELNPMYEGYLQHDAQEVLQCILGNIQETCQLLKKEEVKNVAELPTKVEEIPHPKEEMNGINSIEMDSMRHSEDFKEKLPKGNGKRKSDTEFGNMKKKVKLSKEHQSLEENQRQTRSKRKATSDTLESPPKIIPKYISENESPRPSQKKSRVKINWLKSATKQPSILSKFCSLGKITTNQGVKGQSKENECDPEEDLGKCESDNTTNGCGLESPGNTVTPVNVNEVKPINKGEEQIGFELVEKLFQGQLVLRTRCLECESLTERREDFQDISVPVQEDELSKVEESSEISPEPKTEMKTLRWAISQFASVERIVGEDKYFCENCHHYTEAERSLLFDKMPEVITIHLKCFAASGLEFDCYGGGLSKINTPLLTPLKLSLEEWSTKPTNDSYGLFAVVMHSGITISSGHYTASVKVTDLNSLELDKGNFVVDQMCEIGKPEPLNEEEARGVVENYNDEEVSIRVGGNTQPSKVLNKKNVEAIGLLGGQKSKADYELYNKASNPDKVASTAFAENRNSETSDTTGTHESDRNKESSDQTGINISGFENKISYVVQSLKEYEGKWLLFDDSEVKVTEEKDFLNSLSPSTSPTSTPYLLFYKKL
Sequence of Nuclear receptor subfamily 1 group I member 2 (Rattus norvegicus) (Q9R1A7 whole entry, looked up): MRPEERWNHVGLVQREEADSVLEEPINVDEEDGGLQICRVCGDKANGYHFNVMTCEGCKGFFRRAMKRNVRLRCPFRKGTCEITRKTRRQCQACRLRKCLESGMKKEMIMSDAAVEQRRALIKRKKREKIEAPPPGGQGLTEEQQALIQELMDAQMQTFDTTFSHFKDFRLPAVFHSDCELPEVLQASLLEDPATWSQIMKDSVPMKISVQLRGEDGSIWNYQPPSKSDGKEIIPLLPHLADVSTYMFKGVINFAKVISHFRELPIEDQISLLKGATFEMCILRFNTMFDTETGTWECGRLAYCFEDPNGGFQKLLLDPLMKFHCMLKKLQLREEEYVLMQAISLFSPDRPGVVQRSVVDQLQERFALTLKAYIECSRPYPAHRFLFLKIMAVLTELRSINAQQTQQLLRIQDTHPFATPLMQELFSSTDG
Sequence of Retinoic acid receptor RXR-alpha (Homo sapiens) (P19793 whole entry, looked up): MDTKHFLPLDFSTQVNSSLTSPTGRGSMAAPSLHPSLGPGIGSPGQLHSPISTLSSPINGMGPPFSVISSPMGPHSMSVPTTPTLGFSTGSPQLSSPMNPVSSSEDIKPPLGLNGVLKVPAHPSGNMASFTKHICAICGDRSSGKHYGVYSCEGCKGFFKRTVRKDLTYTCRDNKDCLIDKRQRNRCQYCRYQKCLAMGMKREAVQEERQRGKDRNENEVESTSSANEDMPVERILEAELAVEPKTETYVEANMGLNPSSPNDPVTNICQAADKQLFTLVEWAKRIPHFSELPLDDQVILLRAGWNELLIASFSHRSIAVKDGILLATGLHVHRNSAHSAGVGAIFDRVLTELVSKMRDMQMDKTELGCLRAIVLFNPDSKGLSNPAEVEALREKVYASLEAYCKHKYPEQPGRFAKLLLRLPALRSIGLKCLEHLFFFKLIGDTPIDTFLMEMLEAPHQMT
Sequence of Glucocorticoid receptor (Homo sapiens) (P04150 whole entry, looked up): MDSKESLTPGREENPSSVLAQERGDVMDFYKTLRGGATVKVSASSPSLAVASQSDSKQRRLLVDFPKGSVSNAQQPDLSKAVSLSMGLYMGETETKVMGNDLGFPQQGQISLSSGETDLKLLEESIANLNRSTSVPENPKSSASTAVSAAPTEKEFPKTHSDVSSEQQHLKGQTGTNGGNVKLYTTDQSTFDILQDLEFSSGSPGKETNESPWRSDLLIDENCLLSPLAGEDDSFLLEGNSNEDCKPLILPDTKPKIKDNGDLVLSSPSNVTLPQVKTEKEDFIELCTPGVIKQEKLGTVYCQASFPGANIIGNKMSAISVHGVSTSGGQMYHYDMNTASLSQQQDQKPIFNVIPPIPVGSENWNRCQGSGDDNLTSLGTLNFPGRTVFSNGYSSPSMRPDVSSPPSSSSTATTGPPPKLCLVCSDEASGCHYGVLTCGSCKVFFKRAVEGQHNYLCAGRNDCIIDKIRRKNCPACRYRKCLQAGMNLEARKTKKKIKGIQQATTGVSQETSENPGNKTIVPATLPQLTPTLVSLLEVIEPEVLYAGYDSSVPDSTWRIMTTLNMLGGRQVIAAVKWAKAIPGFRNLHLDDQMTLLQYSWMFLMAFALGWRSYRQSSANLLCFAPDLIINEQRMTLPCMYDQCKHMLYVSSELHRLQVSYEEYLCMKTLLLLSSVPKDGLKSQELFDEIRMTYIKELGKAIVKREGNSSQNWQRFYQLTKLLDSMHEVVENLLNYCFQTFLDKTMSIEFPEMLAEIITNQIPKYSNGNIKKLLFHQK

In the case of `O=C(O)c1ccccc1C(c1ccc(O)cc1)c1ccc(O)cc1`, the Potency entry in assay [1] is “inactive”. Besides, the activation in assay [2] was -2.81% (inactive) and -6.49% (inactive). Also, the max response in assay [3] is -8.41% and -22.6%; in assay [5], 0.601% (inactive) and -3.77% (inactive). Further, the call in [4] was inactive.

Regarding `CCC(C)CCCCC(=O)NC(CCN)C(=O)NC(C(=O)NC(CCN)C(=O)NC1CCNC(=O)C(C(C)O)NC(=O)C(CCN)NC(=O)C(CCN)NC(=O)C(CC(C)C)NC(=O)C(Cc2ccccc2)NC(=O)C(CCN)NC1=O)C(C)O` (stereo unspecified) ({Octanoyl(6-Me)}-[Dab]T[Dab][Dab][Dab]FL[Dab][Dab]T; lactam 4-C; configuration not given here), in [6], the Potency is 50100 nM (active). In addition, the Potency result in the assay on AA1029, with ATS189, in the assay on ATS95, in the assay with CP211, with CP215 and in the assay with CP238 was “inactive” throughout. In addition, the Potency result in the assay with CP266, in the assay with CP286, in the assay on CP315, in the assay with CP335, in the assay on DIV17 and with DIV30 was “inactive” in each case. The Potency entry in the assay on PC15 and in the assay with W2 was “inactive” in each case.

For `CC(C)(CO)C(O)C(=O)NCCCC(=O)O` (stereo unspecified), the Potency entry (in assay [6]; in the assay on AA1029; with ATS95; in the assay on PC15) was “inactive” each time. Besides, the Potency in the assay with ATS189 is 2820 nM (active); in the assay on CP215 it was 12000 nM (active); in the assay with CP238, 17800 nM (active); with CP286 it was 10000 nM (active).

`O=c1cc(-c2cccc(O)c2)oc2c(O)c(O)ccc12`: the Potency in assay [1] was 7940 nM (active).

On to `CC1CCC(C(C)C)C(OC(=O)c2ccccc2O)C1` (stereo unspecified), for which the Potency result (in assay [6]; in the assay on AA1029; with ATS189; in the assay with ATS95; in the assay on CP211; with CP215) was “inactive” each time. For the same compound, the Potency entry in the assay on CP238, in the assay on CP266, in the assay with CP286, in the assay on CP315, in the assay on CP335 and in the assay with DIV17 was “inactive” in each case. Further, the Potency entry with DIV30, in the assay on PC15 and in the assay on W2 was “inactive” each time.

For the compound `CC(=O)O[C@@]12CO[C@@H]1C[C@H](O)[C@@]1(C)C(=O)[C@H](O)C3=C(C)[C@@H](OC(=O)C(O)[C@@H](NC(=O)OC(C)(C)C)c4ccccc4)C[C@@](O)([C@@H](OC(=O)c4ccccc4)[C@H]21)C3(C)C` (stereo partly specified), the Potency result in [6] is “inactive”. In addition, the Potency in the assay with AA1029 is 44.7 nM (active); in the assay on ATS189 it was 35.5 nM (active); with ATS95, 35.5 nM (active); in the assay with CP211, 42.6 nM (active); with CP215, 67.5 nM (active); in the assay on CP238, 28.2 nM (active). Further, the Potency in the assay with CP286 is 17.8 nM (active); in the assay with CP315, 33.8 nM (active); in the assay with CP335 it was 21.3 nM (active); in the assay on DIV17 it was 1350 nM (active); in the assay with DIV30 it was 53.6 nM (active); in the assay with PC15, 5620 nM (active). Moreover, the Potency in the assay with W2 is 15.1 nM (active).

`CC1(C)S[C@@H]2[C@H](NC(=O)COc3ccccc3)C(=O)N2[C@H]1C(=O)O`: the Potency result (in assay [6]; in the assay on AA1029; in the assay on ATS189; in the assay on ATS95; in the assay on CP211; with CP215) was “inactive” each time. Also, the Potency entry in the assay on CP238, in the assay on CP266, with CP286, in the assay on CP315, in the assay with CP335 and in the assay with DIV17 was “inactive” throughout. Also, the Potency entry in the assay with DIV30, with PC15 and in the assay with W2 was “inactive” in each case. Further, in assay [2], the activation was 10.3% (inactive). The results for the max response in assay [3] and in [5] were -5.75% and -0.437% (inactive), respectively. In assay [4], the compound was called inactive.

Turning to `O=C1CCc2ccccc2O1`, the Potency result in assay [1] is “inactive”. Besides, the activation in assay [2] is -2.22% (inactive). Moreover, the max response in assay [3] was -3.26%; in [5], 3.11% (inactive). In assay [4], the call was inactive.

As for `c1ccc2scnc2c1`, the Potency result in [1] was “inactive”. The activation in assay [2] was -6.61% (inactive). The max response in assay [3] is -4.98%; in assay [5], -1.2% (inactive). Further, the compound was called inactive in [4].

Turning to `O=S(=O)(O)c1ccccc1`, the Potency result in assay [1] is “inactive”. In [2], the activation was -5.18% (inactive). Moreover, the values for the max response in assay [3] and in assay [5] were 0.332% and 2.35% (inactive), respectively. For the same compound, the outcome in assay [4] was inactive.

`Nc1nc(Cl)nc2c1ncn2C1CC(O)C(CO)O1` (stereo unspecified): the Potency result in the assay on CP211, in the assay with CP215, in the assay on CP266, with CP315, in the assay on CP335 and in the assay with DIV17 was “inactive” in each case. In addition, the Potency result in the assay with DIV30 and in the assay with W2 was “inactive” each time.

For `COc1cc(/C=C/C(=O)N2CCC=CC2=O)cc(OC)c1OC`, the Potency entry in [6] was “inactive”.
